The sample as a whole holds a higher share of hits than the screen did.
IL1B secr inh = inhibitors of inflammasome signaling (IL-1 beta secretion). THP-1 LPS/ATP IL-1B secretion, AlphaLISA, 16 h; stronger effect = lower value. activity change, % at 57.5 µM. 4.7% of 360,000 active; in the data active = activity change below about -50%; inconclusive = mostly about -30% to -49%
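Secreted IL-1B measured by AlphaLISA bead assay after 16 h compound exposure of THP-1 cells; compounds (final up to 57.5 uM) added 1 h before LPS (250 ng/mL) and ATP (1.25 mM) stimulation; lower signal means less secretion.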
HT1080 IDH1KD tx = toxicity to HT-1080 IDH1 knockdown cells (counter line) | Potency, µM (highest dose often 46.1 µM), inactives show top-dose activity, negative = toxicity, most hits filed as cytotoxic | 2% of 360,000 active | HT-1080 IDH1 knockdown viability, ATP luminescence, 48 h;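 also: potency is read from the fitted curve at half-maximal effect; 0% = DMSO wells and -100% = cell-free medium wells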
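% activity derives from luminescence (CellTiter-Glo), normalised to DMSO and no-cell wells. HT-1080-IDH1KD cells, 750/well, had 48 h compound exposure at 37 °C.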
HT1080-NT tox = kills 2HG-producing HT-1080-NT fibrosarcoma cells | HT-1080-NT fibrosarcoma viability, CellTiter-Glo ATP luminescence, 48 h | 1.6% of 360,000 active | Potency, µM (series often up to 46.1 µM), without a hit: top-dose activity, negative = less viability, usual class: cytotoxic;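 also: NT is the 2HG producing partner of a matched IDH1 knockdown line; potency is read from the fitted curve at half-maximal effect; 0% = DMSO-treated cells and -100% = media-only wells without cells; nearly all actives have a fitted effect of over 55% in size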
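A 48-hour cytotoxicity screen used HT-1080-NT cells plated 2 hours before compound delivery. ATP-based CellTiter-Glo luminescence measured viability, normalized to DMSO and no-cell controls.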
ALOX12 inh = blocks human arachidonate 12S-lipoxygenase | P18054 | Potency, µM (titrated, usually from 108 µM), without a hit: at the top dose activity change, negative = inhibition, actives largely listed as inhibitors | purified 12hLO, xylenol orange hydroperoxide absorbance | 1.1% of 580,000 active; also: potency is read from the fitted curve at half-maximal effect
Target sequence (P18054 whole entry, looked up): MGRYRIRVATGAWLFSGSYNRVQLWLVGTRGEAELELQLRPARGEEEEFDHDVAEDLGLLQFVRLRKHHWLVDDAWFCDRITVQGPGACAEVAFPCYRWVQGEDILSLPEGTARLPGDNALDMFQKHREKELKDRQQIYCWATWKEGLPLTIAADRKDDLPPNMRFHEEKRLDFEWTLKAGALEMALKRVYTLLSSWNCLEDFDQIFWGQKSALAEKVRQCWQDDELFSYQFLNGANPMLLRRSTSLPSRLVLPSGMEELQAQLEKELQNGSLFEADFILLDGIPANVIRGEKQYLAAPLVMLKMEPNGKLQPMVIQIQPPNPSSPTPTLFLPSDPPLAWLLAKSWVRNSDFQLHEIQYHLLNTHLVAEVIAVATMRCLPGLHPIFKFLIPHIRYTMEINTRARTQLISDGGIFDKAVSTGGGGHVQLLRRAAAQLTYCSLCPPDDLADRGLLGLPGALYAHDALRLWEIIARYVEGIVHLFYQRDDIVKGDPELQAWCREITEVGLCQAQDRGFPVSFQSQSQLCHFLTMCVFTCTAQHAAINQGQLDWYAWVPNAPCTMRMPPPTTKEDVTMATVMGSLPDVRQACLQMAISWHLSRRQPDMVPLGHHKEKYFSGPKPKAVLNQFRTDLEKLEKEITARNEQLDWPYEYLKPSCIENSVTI
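Hydroperoxide product was detected by ferrous iron/xylenol orange as the 573 to 405 nm absorbance ratio. Arachidonic acid at 40 uM (final) was turned over for 30 min at room temperature by 150 nM human 12hLO, pH 7.0 Hepes buffer, after 15 min compound preincubation.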
DT40 TDP1 no CPT = qHTS for Inhibitors of human tyrosyl-DNA phosphodiesterase 1 (TDP1): qHTS in cells in absence of CPT | Potency, µM (top dose mostly 46.2 µM), inactives show at the highest dose activity change, negative = growth inhibition, most hits filed as inhibitors | 15% of 420,000 active | AID 686978, 2013 | DT40 Tdp1-/- hTDP1 cells, no CPT, ATP luminescence, 48 h; also: potency is read from the fitted curve at half-maximal effect; nearly all actives have a fitted effect of over 55% in size
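Seeded 400 DT40-hTDP1 cells/well (vehicle DMSO, no 20 nM CPT); pinned compounds; ≥48 hr at 37 °C; CellTiter-Glo luminescence as viability measure.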
DT40 TDP1 CPT = DT40-hTDP1 cell growth loss with CPT | Potency, µM (series often up to 46.2 µM), without a hit: at the highest dose activity change, negative = growth inhibition, hits mostly inhibitors | 12% of 420,000 active | chicken DT40 Tdp1-/-;hTDP1 cells + 20 nM CPT, ATP luminescence, 48 h | AID 686979; also: potency is read from the fitted curve at half-maximal effect; nearly all actives have a fitted effect of over 55% in size
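Cell growth measured by CellTiter-Glo luminescence after a minimum 48 h, 37 C compound exposure with 20 nM CPT in Tdp1-knockout DT40 cells stably expressing hTDP1, seeded 400/well; qHTS titration format.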
* hit, by the source's call; ? = inconclusive; · = not tested or not shown; [ ] = dose if it differs, or a comment. Unless noted, calls follow the shape of the dose curve; as a rule, active = well fitted curve in the direction sought with a large enough effect; inconclusive = small, poorly fitted or top-dose-only effect, or another doubt; inactive = no such curve, though single readings can be large; an effect the other way counts as inactive or inconclusive. Unless noted, % is scaled to controls: 0 for no effect and ±100 for the full control effect.

SMILES | IL1B secr inh | HT1080 IDH1KD tx | HT1080-NT tox | ALOX12 inh | DT40 TDP1 no CPT | DT40 TDP1 CPT
O=C(NNc1ccccc1[N+](=O)[O-])Nc1ccc(F)cc1 | -3 | -8% | -10% | ? | -52% | ?
Cc1nc(/C=C\C(=O)O)c2cc(C)oc2n1 | -66* | 19% | 24% | 7% | -7% | 3%
Cc1cc(C)cc(NC(=O)Nc2ccc(-n3ccc(C(F)(F)F)n3)cc2)c1 | -77* | 23µM* | 21µM* | 2% | 21µM* | ?
Cc1noc(C)c1S(=O)(=O)N(CC(=O)Nc1ccc(C(F)(F)F)cc1)c1ccc(C(C)C)cc1 | · | · | · | -21% | 23µM* | 16µM*
CCn1c(=O)n(CC)c2cc(N3CCCC3)c(NC(=O)c3ccccc3C)cc21 | 8 | -16% | 6% | 4% | 21µM* | 16µM*
CCCCc1ccc(NC(=O)N[C@H](C(=O)O)C(C)CC)cc1 (stereo partly drawn) | 17 | 14% | 15% | 298% | 10µM* | ?
CCCOC(=O)c1cccc(Nc2nc(CCC)cc(=O)[nH]2)c1 | · | · | · | -24% | 15µM* | 16µM*
O=C(c1cc(COc2ccc(F)cc2Cl)on1)N1CC2C[C@@H]3CC1C[C@H](C2)C3 | -16 | 0% | 1% | 0% | ? | 1.3µM*
O=C1NC[C@H](CCCCN2C[C@H](Cc3ccc(O)cc3)N(CCC3CCCCC3)C(=O)C2=O)N(CCc2ccccc2)C1=O | -6 | 11% | 13% | -21% | 2% | -3%
Cc1cccc(Cc2cnc(N3C(=N)SC(C)C3=O)s2)c1 (stereo not drawn) | -84* | -22% | -11% | 2% | 18µM* | ?
FC(F)(F)c1cnc(NNC(=S)Nc2cccnc2)c(Cl)c1 | 41 | -28% | -15% | -26% | 21µM* | ?
Cc1cccc(OCC(=O)N/N=C/c2cc([N+](=O)[O-])ccc2N2CCOCC2)c1 | 10 | -18% | -11% | 1% | 18µM* | 21µM*
Cc1ccc(OCCN2C(=O)C(=O)c3cccc(C)c32)cc1 | 2 | 11% | -1% | 1% | 2.9µM* | 2.3µM*
OC(c1ccc(Cl)c(F)c1)c1ncc(-c2ccc(Oc3ccccc3)cc2)[nH]1 (stereo not drawn) | ? | ? | ? | ? | ? | 23µM*
CCOC(=O)N1CCN(c2nc3ccccc3nc2C(C#N)C(=O)NC2CCCCC2)CC1 (stereo not drawn) | · | · | · | 36% | · | ·
Cc1ccc(C(=O)N/N=C/c2ccc(N(C)C)cc2)cc1 | · | · | · | 49% | · | ·
CC(C)Sc1nnc2n(CCc3ccccc3)c(=O)c3c4c(sc3n12)COC(C)(C)C4 | 9 | 17% | 7% | · | 21µM* | 23µM*
Cc1cc(Br)ccc1Nc1nc(N)nc(N)c1N=O | ? | -4% | -7% | ? | ? | 10µM*
Fc1ccccc1NC(=S)NNc1ncc(C(F)(F)F)cc1Cl | -20 | ? | ? | -24% | 23µM* | ?
CN(C)CCCNC(=O)c1nc(-c2cccc3[nH]ccc23)no1 | · | · | · | 12% | · | ·
CCC(=O)N1c2ccccc2NC2=C(C(=O)CC(C)(C)C2)C1c1ccc(OC)c(OC)c1 (stereo not drawn) | · | · | · | 10% | · | ·
Cc1cccc(NS(=O)(=O)c2cc(-c3cnc(C)o3)ccc2C)c1 | · | · | · | -2% | · | ·
O=C(CC1CCCC1)N1CCN(S(=O)(=O)c2cccc(Br)c2)CC1 | 9 | 3% | 6% | -53% | ? | 18µM*
COc1ccc2nc(SCC(=O)Nc3nc(C)c(C)s3)[nH]c2c1 | · | · | · | -24% | · | ·
Cc1ccc(C2Cn3nnc(-c4noc(-c5nn(C)c6ccccc56)n4)c3CO2)cc1 (stereo not drawn) | · | · | · | 33% | · | ·
SMILES | IL1B secr inh | HT1080 IDH1KD tx | HT1080-NT tox | ALOX12 inh | DT40 TDP1 no CPT | DT40 TDP1 CPT
N#CC1=C(Nc2ccccc2Cl)SC(c2ccccc2O)NC1=O (stereo not drawn) | -1 | 1% | 5% | ? | ? | 21µM*
Cc1ccc(OCC(=O)Nc2ccc(O)c(-c3nc4cc(C)c(C)cc4o3)c2)cc1 | · | · | · | · | 1.6µM* | ?
O=C(CSc1nc2cc(Cl)ccc2s1)N1CCN(C(=O)c2ccco2)CC1 | 23 | 0% | -1% | 383% | ? | ?
Cc1oc2cc(O)ccc2c(=O)c1-c1nc2ccccc2s1 | · | · | · | -23% | · | ·
COc1ccc(OC)c(Nc2nc(N)nc(CCl)n2)c1 | -102* | 16µM* | ? | 0% | 18µM* | 12µM*
COc1ccc(NC(=O)c2oc3ccccc3c2NC(=O)C2CCCO2)cc1OC (stereo not drawn) | 0 | -18% | -1% | 1% | 18µM* | ?
CC(=O)Nc1ccc(S(=O)(=O)Oc2ccccc2N2C(=O)C3C4CCC(C4)C3C2=O)cc1 (stereo not drawn) | 0 | -11% | -3% | -56% | -10% | 8%
COc1ccccc1Nc1c2c(nc3ccc(N)cc13)CCCC2 | -12 | -1% | 2% | -13% | 21µM* | 16µM*
CCc1nc2ccc(C(=O)NCc3ccc4c(c3)OCO4)cn2c1N(C)Cc1ccc(OC)cc1 | -10 | -17% | -30% | 15% | 23µM* | 18µM*
COc1ccc(NC(=O)N2CCN(c3ccc([N+](=O)[O-])cc3)CC2)cc1 | 2 | 13% | 15% | -7% | 2.3µM* | 2.3µM*
Cn1c(=O)c2cc(NC(=O)NCCc3ccccc3)ccc2n1Cc1ccccc1 | 0 | -16% | -3% | -14% | ? | -30%
Cc1cccc(NC(=S)NNC(=O)CCn2cc(C)cn2)c1 | -14 | 2.8µM* | 1.3µM* | 13% | -3% | 3%
COc1ccc(C(=O)N2[C@@H]3CC[C@H]2CC(NC(=O)c2ccncc2)C3)cc1F (stereo partly drawn) | · | · | · | 10% | · | ·

Assay outcomes: PubChem BioAssay, National Center for Advancing Translational Sciences (NCATS)
